Among the test systems are NCI-H23 lung; NCI-H226 lung; NCI-H322M lung; HOP-62 NSCLC; NCI-H460 lung; HOP-92 NSCLC; NCI-H522 lung; 786-0 renal; COLO 205 colon; DU-145 prostate; K-562 leukemia; MALME-3M melanoma; MDA-MB-231 breast; RXF 393 renal; SF-268 CNS; SF-295 CNS; SF-539 CNS; UACC-257 melanoma; M14 melanoma; A549/ATCC NSCLC.
What all share (assay): NCI-60 one-dose screen, 48 h (100 = growth as untreated, 0 = no growth, -100 = all killed)
Holding throughout (settings): 10 µM unless noted

Values joined by “and” are separate entries in the source; they are usually repeats but may differ in a detail not shown here. Identical values can stand only once. Compounds without any hit were thinned out: in the full panel of roughly 83,000, 20% have a hit.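 Note: values are percent growth. 100 is the growth of untreated cells, values between 100 and 0 indicate rising inhibition; between -100 and 0 indicates cell death.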 Active and inactive are the calls of the source. How the source made its calls: active means growth percent below 10; inactive means the rest.

Our source for the growth values is PubChem BioAssay (NCI).

In the case of `COC(=O)/C=C1/SC(N2N=C(c3cccs3)CC2c2ccc(F)cc2)=NC1=O` (stereo not drawn), the growth in the assay on NCI-H23 lung was 82.2% (inactive); in the assay with NCI-H226 lung it was 84% (inactive); with NCI-H322M lung, 93% (inactive); with HOP-62 NSCLC, 85.2% (inactive); with NCI-H460 lung, 24.4% (inactive); in the assay on HOP-92 NSCLC it was 77.1% (inactive). Moreover, the growth in the assay on NCI-H522 lung was 24.3% (inactive); with 786-0 renal, 85.3% (inactive); in the assay on COLO 205 colon, 21.8% (inactive); in the assay on DU-145 prostate, 31% (inactive); in the assay on K-562 leukemia it was 5.16% (active); with MALME-3M melanoma, 79.7% (inactive). For the same compound, the growth is 35% (inactive) with MDA-MB-231 breast; 48.7% (inactive) in the assay on RXF 393 renal; 32.4% (inactive) in the assay with SF-268 CNS; 91.4% (inactive) in the assay with SF-295 CNS; 91.6% (inactive) in the assay with SF-539 CNS; 84.4% (inactive) in the assay with UACC-257 melanoma. Besides, the growth in the assay on M14 melanoma is 50.8% (inactive).

For the compound `COc1nc(=O)n(C2C=CC(=O)O2)cc1F` (stereo not drawn), the growth in the assay with NCI-H23 lung is 102% (inactive); with NCI-H226 lung, 106% (inactive); in the assay on NCI-H322M lung it was 102% (inactive); in the assay with HOP-62 NSCLC, 110% (inactive); with NCI-H460 lung, 110% (inactive); in the assay on HOP-92 NSCLC, 87.8% (inactive). For the same compound, the growth was 39.1% (inactive) with NCI-H522 lung; 92.5% (inactive) with 786-0 renal; 46.5% (inactive) in the assay on COLO 205 colon; 81.1% (inactive) in the assay with DU-145 prostate; 40.8% (inactive) in the assay with K-562 leukemia; 45.5% (inactive) with MALME-3M melanoma. The growth in the assay with MDA-MB-231 breast is 100% (inactive); in the assay with RXF 393 renal it was 80.7% (inactive); in the assay with SF-268 CNS, 85.7% (inactive); in the assay with SF-295 CNS it was 98.2% (inactive); with SF-539 CNS it was 99.1% (inactive); in the assay with UACC-257 melanoma it was 88.8% (inactive). In addition, in the assay with M14 melanoma, the growth was 69.9% (inactive).

For `Nc1ccccc1SC(CC(=O)c1ccccc1)c1ccc([N+](=O)[O-])cc1` (stereo not drawn), the growth is 93.2% (inactive) and 84.7% (inactive) with NCI-H23 lung; 107% (inactive) and 83.8% (inactive) in the assay on NCI-H322M lung; 106% (inactive) and 102% (inactive) in the assay with HOP-62 NSCLC; 103% (inactive) and 105% (inactive) in the assay on NCI-H460 lung; 71.4% (inactive) in the assay with HOP-92 NSCLC; 96.9% (inactive) and 76.4% (inactive) with NCI-H522 lung. Also, the growth in the assay on A549/ATCC NSCLC is 93.9% (inactive) and 82% (inactive); in the assay on 786-0 renal, 106% (inactive) and 93.3% (inactive); with DU-145 prostate, 110% (inactive) and 88% (inactive); in the assay on K-562 leukemia it was 68.8% (inactive) and 13.2% (inactive); with MALME-3M melanoma, 112% (inactive) and 74.5% (inactive); in the assay on MDA-MB-231 breast, 84.1% (inactive) and 85.2% (inactive). Besides, the growth in the assay on RXF 393 renal is 102% (inactive) and 91.2% (inactive); with SF-268 CNS, 98.7% (inactive) and 82.1% (inactive); in the assay with SF-295 CNS, 90.2% (inactive) and 85.2% (inactive); with SF-539 CNS, 107% (inactive) and 105% (inactive); in the assay on UACC-257 melanoma, 107% (inactive) and 86.7% (inactive).

Regarding `COc1cc2c(cc1OCCCOC1=C=C=C(c3ccc4c(c3)c3cc(-c5ccc(OCCCOc6cc7c(cc6OC)C(=O)N6CCC[C@H]6C=N7)cc5)ccc3n4S(=O)(=O)c3ccc(C)cc3)C=C1)N=C[C@@H]1CCCN1C2=O`, the growth was 36.7% (inactive) in the assay with NCI-H23 lung; 22.8% (inactive) in the assay with NCI-H226 lung; 216% (inactive) in the assay with NCI-H322M lung; 116% (inactive) and 54.5% (inactive) in the assay with HOP-62 NSCLC; 15.5% (inactive) in the assay with NCI-H460 lung; 69.3% (inactive) in the assay with HOP-92 NSCLC. The growth with NCI-H522 lung was -8.9% (active); in the assay with 786-0 renal it was 115% (inactive) and 1.63% (active); in the assay on COLO 205 colon it was 49% (inactive); in the assay on DU-145 prostate it was -66.5% (active); in the assay with K-562 leukemia it was 8.45% (active); with MALME-3M melanoma, 240% (inactive). In addition, the growth is 23.3% (inactive) in the assay on MDA-MB-231 breast; -41.8% (active) in the assay on SF-268 CNS; -26% (active) in the assay on SF-295 CNS; 13.3% (inactive) with SF-539 CNS; 52.6% (inactive) in the assay on UACC-257 melanoma; 22.2% (inactive) in the assay on M14 melanoma.

As to `COc1cc(OC)cc(-c2ccc(-c3ccc(C(=N)N)cn3)s2)c1`, the growth is 94.6% (inactive) in the assay on NCI-H23 lung; 70% (inactive) in the assay with NCI-H226 lung; 89.2% (inactive) with NCI-H322M lung; 86% (inactive) in the assay with HOP-62 NSCLC; 4.75% (active) with NCI-H460 lung; 86.6% (inactive) with HOP-92 NSCLC. The growth in the assay on NCI-H522 lung was 78.7% (inactive); in the assay on 786-0 renal it was 74.3% (inactive); in the assay on DU-145 prostate, 66.3% (inactive); in the assay on K-562 leukemia, 0.742% (active); in the assay on MALME-3M melanoma, 99.5% (inactive); in the assay with MDA-MB-231 breast it was 81.1% (inactive). The growth with RXF 393 renal is 98.6% (inactive); in the assay on SF-268 CNS it was 93.9% (inactive); with SF-295 CNS it was 88.7% (inactive); in the assay on SF-539 CNS it was 83.3% (inactive); in the assay with UACC-257 melanoma it was 97.8% (inactive); in the assay with M14 melanoma, 95.7% (inactive).

With `COc1ccc(C(c2cc(OC)c(OC)c(OC)c2)n2ccnc2)cc1O` (stereo not drawn), the growth in the assay with NCI-H23 lung is 38.9% (inactive); in the assay with NCI-H226 lung it was 68.7% (inactive); in the assay on NCI-H322M lung, 48.2% (inactive); in the assay on HOP-62 NSCLC it was 29.5% (inactive); in the assay on NCI-H460 lung, 6.11% (active); in the assay on HOP-92 NSCLC it was 25.8% (inactive). In addition, the growth with NCI-H522 lung is 12.1% (inactive); in the assay on 786-0 renal it was 20% (inactive); in the assay on COLO 205 colon it was -9.99% (active); with DU-145 prostate it was 12.9% (inactive); in the assay with K-562 leukemia it was 8% (active); with MALME-3M melanoma, 66.6% (inactive). Also, the growth with MDA-MB-231 breast was 34.8% (inactive); in the assay on RXF 393 renal it was -5.38% (active); in the assay on SF-268 CNS it was 39.6% (inactive); in the assay on SF-295 CNS, -3.02% (active); in the assay with SF-539 CNS it was 9.52% (active); in the assay with UACC-257 melanoma, 37.8% (inactive). Also, the growth in the assay on M14 melanoma is 0.908% (active).

For the compound `CCCCCCCCCCCCCCCCCCn1cc(COc2ccc(C=O)cc2)nn1`, the growth is 90.4% (inactive) in the assay with NCI-H23 lung; 102% (inactive) in the assay on NCI-H226 lung; 108% (inactive) in the assay on NCI-H322M lung; 104% (inactive) in the assay with HOP-62 NSCLC; 102% (inactive) with NCI-H460 lung; 135% (inactive) with HOP-92 NSCLC. For the same compound, the growth is 89% (inactive) in the assay on NCI-H522 lung; 94.9% (inactive) in the assay with 786-0 renal; 113% (inactive) in the assay on COLO 205 colon; 92.4% (inactive) in the assay with DU-145 prostate; 85.9% (inactive) with K-562 leukemia; 106% (inactive) in the assay with MALME-3M melanoma. For the same compound, the growth is 110% (inactive) in the assay with MDA-MB-231 breast; 113% (inactive) in the assay on RXF 393 renal; 93.7% (inactive) with SF-268 CNS; 98.7% (inactive) in the assay on SF-295 CNS; 98.5% (inactive) with SF-539 CNS; 109% (inactive) in the assay with UACC-257 melanoma. Further, the growth with M14 melanoma was 92.8% (inactive).

With `ON=C1CCCCCCCC1`, the growth in the assay with NCI-H23 lung is 99.6% (inactive) and 98% (inactive); in the assay with NCI-H226 lung, 105% (inactive); with NCI-H322M lung, 96.4% (inactive); in the assay on HOP-62 NSCLC, 104% (inactive); in the assay on NCI-H460 lung, 114% (inactive) and 110% (inactive); in the assay with HOP-92 NSCLC, 105% (inactive) and 102% (inactive). Also, the growth in the assay on NCI-H522 lung was 94.1% (inactive) and 92.8% (inactive); with 786-0 renal, 116% (inactive) and 95.6% (inactive); with COLO 205 colon, 102% (inactive) and 112% (inactive); in the assay with DU-145 prostate it was 107% (inactive) and 103% (inactive); in the assay with K-562 leukemia, 88.5% (inactive) and 108% (inactive); in the assay with MALME-3M melanoma it was 100% (inactive) and 98.6% (inactive). The growth with MDA-MB-231 breast is 107% (inactive) and 123% (inactive); in the assay on RXF 393 renal, 112% (inactive); with SF-268 CNS, 99.8% (inactive) and 96.9% (inactive); in the assay with SF-295 CNS it was 105% (inactive) and 103% (inactive); with SF-539 CNS, 92.1% (inactive) and 102% (inactive); with UACC-257 melanoma, 104% (inactive) and 107% (inactive). Further, in the assay with M14 melanoma, the growth was 102% (inactive) and 101% (inactive).
